# Hits are enriched below; roughly 3.5% of the tested compounds scored in any of these assays.
# Autofluor counter: compound fluorescence in toxin protease inhibitor counterscreen | compound autofluorescence counterscreen, microsphere flow cytometry; stronger effect = higher value | fluorescence intensity (test concentration not listed) | actives 3.1% (n = 360,000) | AID 624483; in the data active = fluorescence intensity above about 16000; inconclusive = no clear call, values can overlap the other calls
# BoNT-F LC inh: inhibitors of Botulinum neurotoxin F light chain protease | actives 0.22% (n = 360,000) | inhibition, % at 10 µM | Multiplex microsphere protease cleavage assay, flow cytometry; in the data active = inhibition above about 35%, passing the limit was not always enough; inconclusive = no clear call, values can overlap the other calls
# Anthrax LF prot: blocks Bacillus anthracis lethal factor protease. actives 0.12% (n = 360,000). inhibition, % at 10 µM. P15917. multiplex microsphere protease cleavage assay, LF
# Target sequence (P15917 whole entry, looked up): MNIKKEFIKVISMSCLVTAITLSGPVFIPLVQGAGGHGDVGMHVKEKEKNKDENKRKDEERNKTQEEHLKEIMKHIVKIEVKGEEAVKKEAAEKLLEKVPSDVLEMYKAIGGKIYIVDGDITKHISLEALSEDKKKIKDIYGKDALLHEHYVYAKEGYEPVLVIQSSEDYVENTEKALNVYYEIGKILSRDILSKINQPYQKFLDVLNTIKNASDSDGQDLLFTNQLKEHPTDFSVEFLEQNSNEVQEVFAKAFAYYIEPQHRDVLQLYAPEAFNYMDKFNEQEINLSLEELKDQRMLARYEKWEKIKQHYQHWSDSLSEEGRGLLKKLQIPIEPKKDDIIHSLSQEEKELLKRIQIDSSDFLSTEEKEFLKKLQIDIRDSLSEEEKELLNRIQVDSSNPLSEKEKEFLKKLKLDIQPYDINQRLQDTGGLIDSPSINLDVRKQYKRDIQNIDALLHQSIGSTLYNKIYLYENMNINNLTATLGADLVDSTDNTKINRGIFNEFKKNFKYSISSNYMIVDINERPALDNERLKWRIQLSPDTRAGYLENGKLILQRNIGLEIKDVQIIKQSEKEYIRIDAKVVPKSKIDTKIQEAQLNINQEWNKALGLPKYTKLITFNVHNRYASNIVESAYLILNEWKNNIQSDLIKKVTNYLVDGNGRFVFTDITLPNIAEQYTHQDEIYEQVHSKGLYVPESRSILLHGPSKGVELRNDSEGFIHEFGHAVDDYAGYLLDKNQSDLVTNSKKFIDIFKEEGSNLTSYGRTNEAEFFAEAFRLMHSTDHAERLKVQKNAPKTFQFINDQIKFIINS
# Vc quorum ag: quorum light induction in luxS cqsA deficient V. cholerae. activation, % at 18.7 µM. V. cholerae BH1578 lux reporter, luminescence, 6 h. actives 0.16% (n = 350,000). AID 588436; in the data active = activation mostly above about 9.7%, no sharp cut-off; inconclusive = no clear call, values can overlap the other calls; inactive = mostly below about 3.7%
# BoNT-A LC inh2: blocks Botulinum neurotoxin A light chain protease | actives 0.17% (n = 360,000) | inhibition, % at 10 µM | multiplex microsphere protease substrate cleavage, flow cytometry
# A number is an active result; 0 = inactive; ? = inconclusive; - = not tested or not shown. Cut-off read from the data, not from the text of the source, unless noted: active = inhibition above about 30%; inconclusive = no clear call, values can overlap the other calls; inactive = below that.
SMILES,Autofluor counter,BoNT-F LC inh,Anthrax LF prot,Vc quorum ag,BoNT-A LC inh2
COc1ccc(CNC(=O)CSc2nnc(-c3ccc(NC(C)=O)cc3)n2C)cc1,17726,0,0,0,0
Cc1ccc(SCC(=O)O/N=C(\N)c2ccc([N+](=O)[O-])cc2)cc1,22162,0,0,0,0
CCC(C(=O)N1CCC2(CC1)OCCO2)c1ccccc1 (stereo unspecified),16484,0,0,0,?
CCc1cccc(CC)c1NC(=S)Nc1ccccc1,0,0,0,0,0
CCCN(CC(=O)Nc1ccccc1OC)C(=O)CCC(=O)c1ccc(OCC)cc1,0,0,0,0,0
COc1ccc(Cl)cc1NC(=O)COC(C)=O,0,0,0,0,0
O=C(CCC1COc2ccccc2O1)Nc1cccnc1 (stereo unspecified),23308,0,0,0,0
COCCCn1c(SCC(=O)NC2CCCC2)nnc1-c1ccco1,20908,0,0,0,0
Cc1nn(CC(=O)NCCc2cccs2)c(=O)c2nn(-c3ccccc3)c(C)c12,0,0,0,0,0
COc1c2c(c(CCC(=O)O)c3c1C=CC(C)(C)O3)OC(C)(C)C=C2,0,0,0,0,0
Cc1cc(Nc2ccc(C(=O)O)cc2)nc(N)n1,-,-,-,0,-
C=CCn1c(CCc2ccccc2)nnc1SCC(N)=O,0,0,0,0,0
CCN(CC)C(=O)c1cc(-c2ccc(Br)cc2)on1,23321,0,0,0,0
O=C(CN(C(=O)c1csnn1)c1ccc(Cl)cc1)NCCc1ccccc1,0,0,0,0,0
CC(C)Cn1c(N)c(C(=O)CSc2nnc(-c3ccco3)n2C)c(=O)n(C)c1=O,0,0,0,0,0
CC(C)(C)N(Cc1ccccc1)C(=O)CN1C(=O)NC2(CCCCCC2)C1=O,0,0,0,0,0
O=C(CCC(=O)OCc1cccc([N+](=O)[O-])c1)Nc1ccccc1Cl,0,0,0,0,0
Cc1ccccc1Cn1nc(C)c(NC(=O)c2cc(-c3ccco3)on2)c1C,0,0,0,0,0
COc1ccc(C(=O)N/N=C/c2sc3ccccc3c2O)cc1,0,0,0,0,0
Cc1cc(Cl)c(S(=O)(=O)Nc2ccc3c(c2)OCO3)cc1OCC(=O)NC1CCCCC1,25458,0,0,0,0
COc1ccc(OC)c(NC(=O)Cc2coc3ccc(C)cc23)c1,0,0,0,0,0
C/C(=N\NC(=O)c1ccc2ccccc2c1)c1cccs1,0,0,0,0,0
Cc1ccccc1OCCN1CCCC1,0,?,0,0,0
Cc1occc1-c1nnc(SCC(=O)Nc2nc(-c3ccccc3)cs2)o1,19701,0,0,0,0
O=C(Cn1c(C(F)(F)F)nc2ccccc21)NCCN1CCCC1,22679,0,0,0,0
SMILES,Autofluor counter,BoNT-F LC inh,Anthrax LF prot,Vc quorum ag,BoNT-A LC inh2
CCOC(=O)Nc1ccc(S(=O)(=O)N2CCOCC2)cc1,0,0,0,0,0
CCOC(=O)CNC(=S)n1cnc(N)n1,0,0,0,0,0
COc1ccc(CN2C(=O)C(CC(=O)NC3CCCC3)CC(C(=O)N(C)C)=C2C)cc1 (stereo unspecified),0,0,0,0,0
CCCOc1ccc(CSc2nnc(CCC)n2N)cc1,0,0,0,0,0
Cc1ccc2cc(C(c3nnnn3Cc3ccccc3)N3CCc4ccccc43)c(=O)[nH]c2c1 (stereo unspecified),0,0,0,0,0
COc1cc(C(=O)Nc2ccc(N3CCCS3(=O)=O)cc2)c([N+](=O)[O-])cc1OC,18232,0,0,0,0
CN(C)CCCNc1nc(-c2ccc(Cl)cc2)nc2ccccc12,0,0,0,0,0
O=C(CCNS(=O)(=O)c1ccc(Br)cc1)NCc1ccc2c(c1)OCO2,24584,0,0,0,0
O=C(NNC(=O)c1ccc(F)c(S(=O)(=O)N2CCOCC2)c1)c1ccc([N+](=O)[O-])cc1,0,0,0,0,0
O=C(Nc1nnc(-c2ccncc2)s1)C1CCCO1 (stereo unspecified),16579,0,0,0,0
c1ccc(OCc2nnc3n2N=C(c2ccccc2)CS3)cc1,0,0,0,0,0
O=C(NC1(C(F)(F)F)N=C2SCCN2C1=O)c1ccccc1 (stereo unspecified),24460,0,0,0,0
Cc1cc(Cl)c(S(=O)(=O)NC(C(=O)O)C(C)C)cc1OCC(=O)NC1CCCCC1 (stereo unspecified),20262,0,0,0,?
Cc1nnc(SCC(=O)NCCN2C(=O)CSC2=O)n1-c1ccccc1,0,0,0,0,0
CN1CCCN(C(=O)c2c(F)cccc2Cl)CC1,0,?,0,0,0
CC(C)CC(=O)N(Cc1ccc(F)cc1)C1CCS(=O)(=O)C1 (stereo unspecified),0,0,0,0,0
C/C(=N\Nc1cc(-c2ccccc2)nc(-c2ccc(Br)cc2)n1)c1cccc(N)c1,17624,0,0,0,0
CN(C(=O)c1cccc(NC(=O)Cc2ccc(NC(=O)C3CCCN(C(=O)C4CCC4)C3)cc2)c1)C1CCCCC1 (stereo unspecified),0,0,0,0,0
CNc1cc(C(F)(F)F)nc(-c2ccccn2)n1,19306,0,0,0,?
COc1ccc(/C(N)=N/OC(=O)/C=C/c2ccccc2)cc1,0,61.7,0,0,0
Cc1cnc(C(=O)OCC(=O)C23CC4CC(CC(C4)C2)C3)cn1,0,0,0,0,0
CCOC(=O)N1CCN(c2c(NCCc3ccc(OCC)c(OCC)c3)c(=O)c2=O)CC1,24406,0,0,0,0
Cc1cccc(OCC(=O)N/N=C/CC(C)c2ccccc2)c1C (stereo unspecified),0,0,0,0,0
COc1ccc(CCNC(=O)c2cc(-c3cc(C)c(C)cc3O)n[nH]2)cc1OC,22479,0,0,0,0
C=CCNc1nc(C(=O)OC(C)C(=O)c2ccc(C)cc2)cs1 (stereo unspecified),-,-,-,0,-
SMILES,Autofluor counter,BoNT-F LC inh,Anthrax LF prot,Vc quorum ag,BoNT-A LC inh2
CCc1ccccc1OCC(=O)NC1CCCC1,23047,0,0,0,0
CC12CCC(C(=O)Nc3ccncc3)(CC1O)C2(C)C (stereo unspecified),0,0,0,0,0
COc1ccc(-c2cc3nc(C4CCN(C(=O)OC(C)(C)C)CC4)c(C(=O)O)cn3n2)cc1,22638,0,0,0,0
O=C(c1ccc(=O)[nH]n1)N1CCN(S(=O)(=O)c2ccc(C(F)(F)F)cc2)CC1,0,0,0,0,0
COc1ccc(C(=O)NC(C)c2ccncc2)cc1S(=O)(=O)N(C)Cc1ccccc1 (stereo unspecified),0,0,0,0,0
CC(=O)Nc1ccc(Nc2ncnc3c2cnn3-c2cccc(C)c2)cc1,19017,0,0,0,0
C=C1C(=O)OC2CC1C(OC(C)=O)CC(C)=CCCC(C)=CCCC2(C)O (stereo unspecified),0,0,0,0,0
Cn1c(=O)c2c(nc(CN3CCC(C(N)=O)CC3)n2CCc2ccccc2)n(C)c1=O,19348,0,0,0,?
CCOC(=O)c1c(N)sc(C(=O)N(C)C)c1CN1CCOCC1,20070,0,0,0,0
CCOC(=O)c1[nH]c(C)c(/C(O)=C2\C(=O)C(=O)N(CCN(C)C)C2c2cccc(OC)c2OC)c1C (stereo unspecified),18747,0,0,0,0
O=C(O)c1cc(C(=O)O)c(-c2ccccc2)c(C(=O)O)c1,22323,0,0,0,0
O=C(CSc1ncccn1)Nc1ccc2c(c1)CCC2,0,0,0,0,0
ONC(=Nc1ccc(Cl)cc1)c1ccccc1,22689,0,0,0,0

# Screening data deposited in PubChem by several laboratories.
